Screening data: PubChem, National Center for Advancing Translational Sciences (NCATS)
This is a sample that favours compounds with a hit; in the whole collection about 10% have one here.
PNC assembly inh – perinucleolar compartment assembly inhibition | PC3M PTB-GFP, PNC prevalence imaging, 16 h; active compounds read low | activity change (PNC), negative = inhibition, % at 10 µM | 3.1% of 140,000 active | AID 2417;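 active means readout at or below -70, meaning at least 70% loss of cells showing the perinucleolar compartment, a nuclear body marking cancer cells; inconclusive means readout between -30 and a set limit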
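Read-out is percentage of cells bearing a perinucleolar compartment, from automated 20x imaging of fixed, Hoechst-stained PC3M PTB-GFP cells. Cells were seeded 4 h, then exposed 16 h to compound (23 nl of library stock) in duplicate plates.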
ALDH1A1 inh – blocks purified human ALDH1A1 activity; 7.3% of 220,000 active; Potency, µM (series often up to 75.3 µM), hits mostly inhibitors; P00352; AID 1030; Purified ALDH1A1, NADH fluorescence, propionaldehyde substrate; active means well fitted inhibition curve with a large enough effect, not every such curve was filed as active; inconclusive means small, poorly fitted or top-dose-only effect, or another doubt; inactive means no such curve, though single readings can be large or run the other way
aGal spleen mod – alpha-galactosidase A (human) modulation; P06280; human spleen homogenate, 4MU-alpha-Gal fluorescence, 40 min; Potency, µM (titrated, usually from 80 µM), most hits filed as inhibitors; 0.008% of 240,000 active
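Human spleen homogenate (1 ug) was the enzyme source, with 4-methylumbelliferyl-alpha-D-galactopyranoside (1 mM final) in pH 5.0 citrate buffer with 0.01% Tween-20. Compounds were titrated; after 40 min at 37C, NaOH/glycine stop, 4-MU fluorescence read; AC50 from Hill fits.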
HPGD block – HPGD (human) dehydrogenase inhibition. P15428. purified HPGD, NADH fluorescence kinetic, PGE2 substrate. AID 894. 4.3% of 150,000 active. Potency, µM, actives largely listed as inhibitors; active means well fitted inhibition curve with a large enough effect, not every such curve was filed as active; inconclusive means small, poorly fitted or top-dose-only effect, or another doubt; inactive means no such curve, though single readings can be large or run the other way
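20 nM HPGD preincubated 15 min at room temperature with compound in 50 mM Tris-HCl pH 8, 0.01% Tween 20. Started with 1 mM NAD+ and 30 uM prostaglandin E2; NADH fluorescence (360/450 nm) read 5 times over 30-s intervals, last minus first.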
ALOX12 inhib – inhibitors of human 12-lipoxygenase (ALOX12) | P18054 | purified 12-hLO, xylenol orange hydroperoxide absorbance | Potency, µM (doses to about 57.1 µM), usual class: inhibitors | 0.12% of 150,000 active; further: nearly all actives have a fitted effect of over 55% in size
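Xylenol orange chromogenic assay: hydroperoxide from 12hLO oxidises Fe(II), giving red-shifted Fe(III)-XO absorbance. Conditions: 150 nM enzyme, 40 uM arachidonic acid, 25 mM Hepes pH 7.0, 0.01% Triton X-100, 30 min, room temperature.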
GLA inh pH 4.5 – inhibitors of human alpha-galactosidase A at pH 4.5 | P06280 | purified enzyme, 4-MU-alpha-Gal fluorescence, pH 4.5 | activity change, negative = inhibition, % at 105 µM | 230,000 tested, under 10 active
Target sequence (P06280 whole entry, looked up): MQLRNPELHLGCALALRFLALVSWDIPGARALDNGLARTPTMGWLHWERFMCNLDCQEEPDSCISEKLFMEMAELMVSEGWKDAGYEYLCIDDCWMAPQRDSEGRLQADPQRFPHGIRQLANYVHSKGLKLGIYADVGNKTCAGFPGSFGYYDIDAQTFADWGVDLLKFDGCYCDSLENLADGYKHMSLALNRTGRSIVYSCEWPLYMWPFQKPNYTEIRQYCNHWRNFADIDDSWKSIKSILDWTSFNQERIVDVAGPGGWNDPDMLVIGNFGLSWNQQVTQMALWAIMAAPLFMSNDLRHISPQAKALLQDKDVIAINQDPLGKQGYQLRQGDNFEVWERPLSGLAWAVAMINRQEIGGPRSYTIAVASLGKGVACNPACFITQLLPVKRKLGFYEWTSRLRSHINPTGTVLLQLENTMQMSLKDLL
A number is an active result; . = inactive; ? = inconclusive; / = no result shown; [ ] = dose if it differs, or a comment. Unless noted, the call rests on the fitted dose curve; in most records, active means well fitted curve in the direction sought with a large enough effect; inconclusive means small, poorly fitted or top-dose-only effect, or another doubt; inactive means no such curve, though single readings can be large; an effect the other way counts as inactive or inconclusive.

SMILES | PNC assembly inh | ALDH1A1 inh | aGal spleen mod | HPGD block | ALOX12 inhib | GLA inh pH 4.5
CC(=O)c1sc(=S)n(-c2ccccc2)c1C | / | . | . | / | / | .
CN(C)c1ccc(-c2nc3ccccn3c2/N=C/c2ccc(Br)cc2)cc1 | -112 | ? | . | . | . | .
O=C(O)C(Cc1ccccc1)Cc1ccccc1 | / | .[13.5 µM] | / | . | .[11.4 µM] | /
S=C(NC1CC1)NC1CCCc2ccccc21 (stereo not drawn) | / | . | . | / | / | .
Clc1ccc2oc3c(Cl)ncnc3c2c1 | . | ? | . | . | . | .
O=C(Cn1nnc(-c2ccc(OCc3ccccc3F)cc2)n1)N1CCOCC1 | -102 | . | . | . | . | .
CCOC(=O)C(=O)/C(=C\N(C)C)c1onc(-c2c(F)cccc2Cl)c1C(=O)OC | . | . | . | 10µM | . | .
O=C(NNC1=NCCCCC1)c1ccccc1 | . | . | . | 14µM | . | .
CCOC(=O)c1ccc2c(c1)nc(-c1ccc(F)cc1)c1nccn12 | . | ? | . | ? | . | .
CCOC(=O)C1CSC(CC(=O)Nc2ccc(OC(F)(F)F)cc2)C(=O)N1 (stereo not drawn) | / | . | . | / | / | .
CCN(CC)C(=O)c1sc(N)c(C#N)c1C | -95 | ? | . | . | . | .
Oc1[nH]c2ccccc2c1N=NC(=S)NCC1CCCO1 (stereo not drawn) | ? | . | . | ? | . | .
O=C(OC[C@@H]1O[C@@](O)(COC(=O)c2cccnc2)[C@H](OC(=O)c2cccnc2)[C@H]1OC(=O)c1cccnc1)c1cccnc1 | / | . | . | . | .[0.00818 µM] | .
O=[N+]([O-])c1cccnc1N/N=C/c1ccccc1O | / | 89µM | . | / | / | .
Cc1cc(C)n(-c2ccc(Cl)c(C(=O)NCc3ccccc3)n2)n1 | / | . | . | / | / | .
O=c1cnc2cnc(Oc3ccccc3)nc2n1Cc1ccc(F)cc1 | / | ? | . | . | . | /
C=C1CCC(O)C/C1=C/C=C1\CCC[C@@]2(C)C(C(C)/C=C/C(C)C(C)C)CC[C@@H]12 (stereo partly drawn) | / | . | . | . | . | .
O=C(O)c1ccc(-n2ncc3c2/C(=C/c2cccc([N+](=O)[O-])c2)CC3)cc1 | / | / | . | / | / | .
COC(=O)[C@@]1(Cc2ccccc2)C=C[C@@H](C)N1C(=O)c1ccccc1 | / | 39.8µM | . | . | . | .
CCCCNCC#CCOc1cc(C)ccc1C(C)C | / | ? | . | / | / | .
CCOC(=O)CCC(=O)Nc1ccc(S(=O)(=O)N2CCCCC2)cc1 | / | . | . | / | / | .
O=C(C1CCCN(Cc2cccs2)C1)N1CCCCCC1 (stereo not drawn) | . | . | . | / | . | .
O=C1C(=O)N(CCN2CCOCC2)C(c2ccccn2)/C1=C(/O)c1ccc(F)cc1 (stereo not drawn) | . | 25µM | . | . | . | .
c1ccc2c(c1)nnn2Cc1nnc2sc(-c3ccncc3)nn12 | . | ? | . | 18µM | . | .
COC(=O)CC1C2(C)CC34OC5(C)O[C@@]6(C7/C(=C(/O)C(C)C)C(=O)OC(c8ccoc8)[C@]7(C)C(OC(C)=O)C(OC(C)=O)[C@]6(O5)[C@@]13C)C(OC(C)=O)[C@]4(O)C2OC(=O)C(C)C (stereo partly drawn) | / | . | . | . | . | .
SMILES | PNC assembly inh | ALDH1A1 inh | aGal spleen mod | HPGD block | ALOX12 inhib | GLA inh pH 4.5
O=C(Cn1sc2ccccc2c1=O)NC12CC3CC(CC(C3)C1)C2 | . | 0.071µM | . | 0.32µM | 7.9µM | .
Cc1noc(C)c1CSc1nc2[nH]ncc2c(=O)n1-c1ccccc1 | -100 | 1.3µM | . | . | . | .
O=Cc1ccccc1OS(=O)(=O)c1ccccc1 | . | 13µM | . | . | . | .
COC(=O)CCCCCN1C(=O)NC(CC2CC2)C(C(=O)OCc2ccccc2)=C1C (stereo not drawn) | / | ? | . | . | . | .
COc1cc(NCCC(=O)c2cccs2)c(OC)cc1Cl | / | 1.4µM | . | / | / | .
CC(=O)O[C@@H]1C(=O)[C@@]2(C)[C@H](O)C[C@H]3OC[C@]3(OC(C)=O)[C@@H]2[C@H](OC(=O)c2ccccc2)[C@@]2(O)C[C@H](OC(=O)[C@@H](O)[C@@H](NC(=O)c3ccccc3)c3ccccc3)C(C)=C1C2(C)C (stereo in doubt) | / | . | . | . | . | .
COc1ccc(NC(=O)N2CC3(CCN(C(=O)c4ccc(OC)cc4)CC3)C2)cc1 | / | . | . | . | . | /
Cc1cc2nc3c(=O)[nH]c(=O)nc-3n(C)c2cc1C=O | / | . | . | . | .[0.00818 µM] | .
CC(c1ccccc1)n1cc(C(=O)NCC2CCCO2)nn1 (stereo not drawn) | -100.0 | . | . | . | . | .
